Growth data for 15 molecules are collected here from PubChem BioAssay (NCI).

Test systems include EKVX NSCLC; SN12C renal; UO-31 renal; TK-10 renal; ACHN renal; CAKI-1 renal; CCRF-CEM leukemia; MOLT-4 leukemia; SR leukemia; A498 renal.
Holding throughout (experiment): NCI-60 one-dose screen, 48 h (100 = growth as untreated, 0 = no growth, -100 = all killed)
What all share (conditions): 10 µM unless noted

About 83,000 compounds went through this panel and 20% of them were active in at least one assay; those are over-represented in the sample as a whole.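 Negative percent growth values reflect cell death: -40 means 40% of the cells present at the start died, and -100 means all died.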 Unmarked numbers belong to inactive results. The source made the active and inactive calls. Rule for the calls: active = growth percent below 10; inactive = the rest.

On to `Nc1ccc2c(c1)/C(=N/O)c1cc([N+](=O)[O-])ccc1-2`, for which the growth in the assay with EKVX NSCLC is 85.9%; in the assay with SN12C renal, 86.2%; in the assay with UO-31 renal, 21.7%; with TK-10 renal, 57.6%; with ACHN renal, 58.7%; in the assay on CAKI-1 renal, 46.6%. For the same molecule, the growth is 25% with CCRF-CEM leukemia, 25.6% with MOLT-4 leukemia and 9.6% (active) in the assay with SR leukemia.
Turning to `CCCCCCCC1(C)NC(=O)NC1=O` (centres undefined), the growth with EKVX NSCLC is 105%; with SN12C renal, 109%; in the assay with UO-31 renal, 93.8%; in the assay with TK-10 renal it was 132%; in the assay with ACHN renal, 101%; in the assay on CAKI-1 renal it was 105%. The growth with CCRF-CEM leukemia was 94.2%; in the assay on MOLT-4 leukemia, 106%; in the assay with SR leukemia, 96.9%.
As for `COC(=O)C[C@@H]1CC=CC(=O)/C1=C(O)/C=C/c1ccccc1`, the growth in the assay on EKVX NSCLC is -30.8% (active); in the assay with SN12C renal, -41.5% (active); in the assay on UO-31 renal it was -80.8% (active); in the assay on TK-10 renal it was -23.7% (active); in the assay on ACHN renal, -83.3% (active); with CAKI-1 renal, -82.9% (active). The growth is 10.8% with CCRF-CEM leukemia, 3.09% (active) in the assay on MOLT-4 leukemia and 5.6% (active) with SR leukemia.
Regarding `O=C(/C=C/c1cccnc1)NCCCCC1CCCN(C(=O)c2ccccc2)C1` (centres undefined), the growth in the assay on EKVX NSCLC is 106%; in the assay on SN12C renal, 38.3%; in the assay on UO-31 renal, 39.9%; in the assay on TK-10 renal, 103%; in the assay on ACHN renal it was 73.7%; in the assay with CAKI-1 renal it was -15.7% (active). Moreover, the growth in the assay on CCRF-CEM leukemia was 41.5%; with MOLT-4 leukemia, 43.8%; in the assay with SR leukemia, 33%.
As to `NC(=O)SCC(=O)Nc1ccccc1-c1ccccc1`, the growth in the assay with EKVX NSCLC is 121%; with SN12C renal it was 90.7%; with UO-31 renal, 64.9%; in the assay with TK-10 renal, 106%; in the assay on ACHN renal it was 83%; in the assay with CAKI-1 renal, 105%. Besides, the growth is 103% in the assay on CCRF-CEM leukemia, 98% with MOLT-4 leukemia and 122% in the assay with SR leukemia.
For `O=C1C[C@@H]2/C(=C(O)\C=C\c3ccccc3)C(=O)C=C[C@@H]2O1`, the growth in the assay with EKVX NSCLC is 25.6%; with SN12C renal, -21.8% (active); in the assay with UO-31 renal, -85.9% (active); with TK-10 renal, 3.39% (active); with ACHN renal, -17.7% (active); in the assay with CAKI-1 renal, -54% (active). For the same molecule, the growth in the assay with CCRF-CEM leukemia was 12.5%; in the assay on MOLT-4 leukemia, 6.97% (active); with SR leukemia, 10.2%.
Consider `CN1C(=O)/C(=C/c2nc(-c3cccc(F)c3)n3ccccc23)c2ccccc21`, for which the growth in the assay on EKVX NSCLC was 79%; with SN12C renal it was 85.9%; in the assay on UO-31 renal, 89.8%; in the assay with TK-10 renal, 61.7%; in the assay on ACHN renal it was 39.9%; with CAKI-1 renal, 68%. For the same molecule, the results for the growth with CCRF-CEM leukemia, in the assay on MOLT-4 leukemia and in the assay on SR leukemia were 88.9%, 71.6% and 60.5%, respectively.
In the case of `Cn1cc(-c2csc(-c3cn(C)c4ncccc34)n2)c2cc(Br)cnc21`, the growth is 84.4% with EKVX NSCLC; 89.4% in the assay on SN12C renal; 100% in the assay with UO-31 renal; 95.5% in the assay with ACHN renal; 85.3% with CAKI-1 renal; 79% in the assay on A498 renal. The results for the growth in the assay on CCRF-CEM leukemia and with MOLT-4 leukemia were 80% and 85%, respectively.
With `CCOC(=O)C1=NN(c2ccc(Cl)cc2)C2C3N(c4ccc(Cl)cc4)N=C(C(=O)OCC)N3c3ccccc3N12` (centres undefined), the growth in the assay with EKVX NSCLC is 104%; in the assay with SN12C renal, 111%; in the assay on UO-31 renal it was 92.6%; in the assay with TK-10 renal it was 119%; with ACHN renal, 121%; with A498 renal it was 131%. In addition, the growth is 47.4% with MOLT-4 leukemia and 40.4% with SR leukemia.
`Clc1ccc(-n2cnc3c(Cl)ncnc32)cc1Cl`: the growth is 88.5% in the assay with EKVX NSCLC; 100% in the assay with SN12C renal; 114% in the assay on UO-31 renal; 89.3% in the assay with TK-10 renal; 95.7% in the assay on ACHN renal; 28.4% with CAKI-1 renal. Moreover, the growth with MOLT-4 leukemia was 82.6%; in the assay on SR leukemia, 19.5%.
Take `O=C(/C=C/c1cc2ccccc2[nH]c1=O)c1ccc(Cl)cc1`: the growth was 63.7% in the assay on EKVX NSCLC; 47.4% in the assay with SN12C renal; 29.8% in the assay with UO-31 renal; 48.5% in the assay on TK-10 renal; 51.6% in the assay on ACHN renal; 42.1% in the assay on CAKI-1 renal. Also, the growth in the assay on MOLT-4 leukemia was 2.61% (active).
For the molecule `COc1ccc(-c2cc(Cc3cccs3)c(=O)n(Cn3cncn3)n2)cc1`, the growth in the assay with EKVX NSCLC is 103%; in the assay on SN12C renal, 93.1%; in the assay on UO-31 renal, 86.4%; in the assay with ACHN renal it was 97.6%; with CAKI-1 renal it was 98.3%; in the assay with A498 renal, 83.5%. For the same molecule, the growth in the assay on CCRF-CEM leukemia was 102%; with MOLT-4 leukemia, 93%; with SR leukemia, 84%.
`COc1ccc(OC)c(/C=C/c2nc(=S)n(-c3ccc(Cl)cc3)[nH]2)c1`: the growth in the assay with EKVX NSCLC was 75.2%; with SN12C renal, 66.2%; in the assay on UO-31 renal it was 47.1%; with TK-10 renal it was 88.8%; with ACHN renal, 71.2%; in the assay on CCRF-CEM leukemia, 60.6%. Further, the growth with MOLT-4 leukemia is 52.8%; in the assay on SR leukemia it was 38.3%.
As to `COc1ccc2nccc(/C=C/c3ccnc4ccc(OC)cc34)c2c1`, the growth in the assay on EKVX NSCLC was 105%; in the assay on SN12C renal it was 118%; in the assay with UO-31 renal, 97%; in the assay with TK-10 renal, 148%; in the assay with ACHN renal, 102%; with A498 renal it was 87.9%. Besides, the growth with CCRF-CEM leukemia is 59.6%; with MOLT-4 leukemia, 33.1%; in the assay with SR leukemia it was 21.4%.
Regarding `CCOC(=O)c1c2c(c(C)n1Cc1ccccc1)-c1nc(N)ncc1CC2`, the growth is 88.9% in the assay with EKVX NSCLC; 102% in the assay on SN12C renal; 79.7% with UO-31 renal; 103% with TK-10 renal; 92.2% in the assay on ACHN renal; 88.2% in the assay on A498 renal. Besides, the growth with CCRF-CEM leukemia is 93.7%; with MOLT-4 leukemia, 95.7%; in the assay with SR leukemia it was 86.2%.
